The structures appear in SMILES notation. Unmarked numbers belong to inactive results. Records with an inconclusive call do not appear. Active and inactive are the calls of the source. Unless noted, calls follow the shape of the dose curve; as a rule, active = well fitted curve in either direction with a large enough effect (not every such curve was filed as active); inconclusive = small, poorly fitted or top-dose-only effect, or another doubt; inactive = flat fitted curve, though single readings scatter.

Test [1] is described as follows: AP1 Signaling Pathway (AID 357). Also: % is scaled to controls: 0 for no effect and ±100 for the full control effect. The settings on record: ME-180 AP-1-bla reporter, EGF-induced, beta-lactamase ratio, 5 h; at 17.2 µM (top of the series) unless noted. The method, boiled down: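 Read-out was the 460nm/530nm emission ratio (excitation 405nm) after CCF4 loading for 2.5 hours at room temperature. Cells carried an AP-1-driven beta-lactamase reporter, were stimulated with EC50 EGF plus compound for 5 hours, and AC50 values came from titrations.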

Test [2] has as its target Cytochrome P450 1A2 (Homo sapiens) (UniProt P05177). Kind of test: p450-cyp1a2 (AID 410; calls by dose curve; also: potency is read from the fitted curve at half-maximal effect). The gist of the method:
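Luminescent readout of luciferin formed from Luciferin-ME by human CYP1A2; data normalized against complete inhibition by 57 uM furafylline. Enzyme 20nM, substrate 100uM at Km, 100mM KPO4 buffer, 60 min reaction at room temperature.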

Test [3] in a line: Stat Signaling Pathway (AID 446).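 Also: ME-180 cervical cancer cells given 40 pM IL-6 alongside compound; SIE-controlled beta-lactamase reporter measured as 460/530 nm FRET emission ratio; % is scaled to controls: 0 for no effect and ±100 for the full control effect.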 The settings on record: ME-180 SIE beta-lactamase reporter, IL-6 stimulated, 5 h; at 17.2 µM (top of the series) unless noted. The method, boiled down: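 ME-180 cells carrying a SIE-driven beta-lactamase reporter are stimulated with 40 pM IL-6 for 5 h at 37C in the presence of compound. The 460/530 nm FRET substrate ratio is read after 2.5 h at RT. Data are normalised to 300 pM IL-6 and to 125 nM JAK inhibitor controls.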

The target in test [4] is Glucocorticoid receptor (Homo sapiens) (UniProt P04150). Kind of test: GR-GFP Redistribution (AID 450;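 active = compounds whose dose series gives a full or clear partial fitted curve of increased nuclear translocation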; also: potency is read from the fitted curve at half-maximal effect).
Glucocorticoid receptor (Homo sapiens), sequence (P04150 whole entry, looked up, the tested form may be a part): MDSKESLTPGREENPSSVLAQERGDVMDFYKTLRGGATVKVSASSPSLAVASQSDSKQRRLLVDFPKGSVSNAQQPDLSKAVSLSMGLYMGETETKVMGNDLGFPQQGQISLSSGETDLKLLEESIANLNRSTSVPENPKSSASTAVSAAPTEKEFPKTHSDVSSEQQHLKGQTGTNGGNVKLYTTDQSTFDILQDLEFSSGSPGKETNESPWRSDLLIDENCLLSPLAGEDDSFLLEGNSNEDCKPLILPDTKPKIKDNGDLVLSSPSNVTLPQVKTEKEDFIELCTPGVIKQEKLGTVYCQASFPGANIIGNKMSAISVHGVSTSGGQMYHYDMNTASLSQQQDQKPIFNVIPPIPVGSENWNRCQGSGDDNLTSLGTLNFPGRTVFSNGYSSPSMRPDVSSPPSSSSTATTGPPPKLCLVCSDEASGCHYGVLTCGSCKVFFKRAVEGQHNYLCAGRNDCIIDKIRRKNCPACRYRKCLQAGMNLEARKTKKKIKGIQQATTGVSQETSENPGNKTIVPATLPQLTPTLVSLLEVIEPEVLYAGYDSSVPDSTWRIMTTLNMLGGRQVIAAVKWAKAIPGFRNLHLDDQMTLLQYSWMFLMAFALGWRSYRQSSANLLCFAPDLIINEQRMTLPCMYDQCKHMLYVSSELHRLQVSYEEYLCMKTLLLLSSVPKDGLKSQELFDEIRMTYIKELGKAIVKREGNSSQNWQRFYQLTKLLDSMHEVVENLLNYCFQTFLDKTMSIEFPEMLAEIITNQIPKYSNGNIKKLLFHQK
Test [5] has as its target Mitogen-activated protein kinase 10 (Mus musculus) (UniProt Q61831). Kind of test: JNK3 AlphaScreen Assay (AID 530).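 Also: kinase came from lysate of stimulated human HepG2 cells; signal reports phosphorylation of biotinylated GST-cJun 1-79 at Ser73 with 10 µM ATP; % is scaled to controls: 0 for no effect and ±100 for the full control effect.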 The gist of the method: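 Pre-activated (IL-1β/TNFα) JNK3 in HepG2 lysates phosphorylates biotin-GST-cJun(1-79), 10 uM ATP; anti-phospho-cJun(Ser73) AlphaScreen read at room temperature, pH 7.6 Tris buffer. Compounds pre-incubated 15 min as titrations.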
(Bead proximity is the source of the signal in Alpha formats.)

The target of test [6] is 3',5'-cyclic-AMP phosphodiesterase 4B (Homo sapiens) (UniProt Q07343). In words: qHTS Assay for Inhibitors of PDE-IV (AID 607; active = well fitted activation curve with a large enough effect in the main read-out, with a control signal flat, not every such curve was filed as active; also: % of control where 0% means no effect). The gist of the method:
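HEK293 ACTOne cells with CNG channel (1000/well), endogenous PDE4; membrane potential dye, compounds up to 22.9 uM final. Fluorescence Ex 535/Em 590; RO 20-1724 (100 uM final) as reference.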

Test [7] is described as follows: qHTS Assay for Identification of Small Molecule Agonists for Hypoxia Response Element Signaling Pathway (AID 914; active = well fitted activation curve with a large enough effect in the signal ratio, with a control signal flat, not every such curve was filed as active; the % refers to the signal ratio; also: % of control where 0% means no effect). The settings on record: ME-180 HRE-bla reporter, beta-lactamase ratio, CoCl2, 17 h; activation: hits give high values. The gist of the method: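 HRE-bla ME-180 cells, overnight plating in Opti-MEM with 0.5% dialyzed FBS; cpd titration + EC50 CoCl2, 17 h, 37 degrees Celsius; CCF4 2.5 h RT; 460/530 nm ratio; AC50.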
A general note: Quantitative high-throughput screening tests each substance at several concentrations.

For test [8], the target named is Guanine nucleotide-binding protein G(i) subunit alpha-1 (Homo sapiens) (UniProt P63096). In words: qHTS Assay for Inhibitors of RGS12 GoLoco Motif Activity (Green Fluorophore) (AID 879; active = well fitted curve in the direction sought with a large enough effect; an effect the other way counts as inactive or inconclusive;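 also: 0% = labeled peptide with Gαi1 and full inhibition = labeled peptide alone without protein; negative values mean loss of peptide binding seen as reduced polarization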). The gist of the method:
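Fluorescence polarization assay: 50 nM Gαi1 with 10 nM FITC-labeled RGS12 GoLoco peptide in 10 mM Tris pH 7.5, 150 mM NaCl, 0.1 mM GDP, 0.05% NP40, 10 min at room temperature with compound.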

Test [9] has as its target Cytochrome P450 3A4 (Homo sapiens) (UniProt P08684). Kind of test: qHTS Assay for Inhibitors and Substrates of Cytochrome P450 3A4 (AID 884; active = well fitted curve in the direction sought with a large enough effect; an effect the other way counts as inactive or inconclusive; also: % is scaled to controls: 0 for no effect and ±100 for the full control effect; nearly all actives have a fitted effect of over 50% in size). The gist of the method: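 20 nM human CYP3A4 with 25 uM Luciferin-PPXE (at KM) in 200 mM KPO4, preincubated 10 min with compound; NADPH regeneration started a 60 min RT reaction. Luciferin detected by luminescence, normalized to 57 uM ketoconazole as full inhibition.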

Test [10] can be described thus: qHTS Assay for Identification of Small Molecule Antagonists for NFkB Signaling Pathway (AID 895; active = well fitted inhibition curve with a large enough effect in the signal ratio, with a control signal flat, not every such curve was filed as active; the % refers to the signal ratio; also: % is scaled to controls: 0 for no effect and ±100 for the full control effect). The method, boiled down: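 ME-180 NFkB-bla cells (beta-lactamase under NFkB response element), plated overnight, treated with compound then 10 pM TNF alpha (about EC50) for 5 hrs at 37 C. LiveBLAzer FRET read at 460/530 nm emission, 405 nm excitation.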
Test [11] deals with Muscarinic acetylcholine receptor M1 (Rattus norvegicus) (UniProt P08482). Kind of test: qHTS Assay for Antagonists of Acetylcholine Muscarinic M1 Receptor: Measurement of IP-One Response (AID 944; active = well fitted curve in the direction sought with a large enough effect; an effect the other way counts as inactive or inconclusive; also: nearly all actives have a fitted effect of over 75% in size; also: potency is read from the fitted curve at half-maximal effect). The method, boiled down: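 M1-CHO (rat), 2000 cells/well, overnight recovery; cpd 10 min; carbachol EC80 (200 nM), 30 min, HEPES buffer + 50 mM LiCl pH 7.4; IP-One HTRF, Ex 337, Em 620/665 nm.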
Muscarinic acetylcholine receptor M1 (Rattus norvegicus), sequence (P08482 whole entry, looked up): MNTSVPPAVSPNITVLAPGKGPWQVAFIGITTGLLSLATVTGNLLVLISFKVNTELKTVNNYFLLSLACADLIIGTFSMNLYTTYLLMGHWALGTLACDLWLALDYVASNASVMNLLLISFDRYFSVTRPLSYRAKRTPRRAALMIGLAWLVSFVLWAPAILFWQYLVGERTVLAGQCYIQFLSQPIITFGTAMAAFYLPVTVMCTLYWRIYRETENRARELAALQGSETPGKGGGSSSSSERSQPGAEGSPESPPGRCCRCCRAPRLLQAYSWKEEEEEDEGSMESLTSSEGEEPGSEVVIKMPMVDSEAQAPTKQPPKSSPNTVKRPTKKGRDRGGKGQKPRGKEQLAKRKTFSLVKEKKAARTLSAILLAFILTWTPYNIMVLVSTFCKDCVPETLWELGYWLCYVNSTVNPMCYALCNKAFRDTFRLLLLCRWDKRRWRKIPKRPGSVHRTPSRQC

The target in test [12] is Pyruvate kinase (Leishmania mexicana) (UniProt Q27686). Kind of test: qHTS Validation Assay for Inhibitors of Leishmania Mexicana Pyruvate Kinase (AID 945; active = well fitted curve in the direction sought with a large enough effect; an effect the other way counts as inactive or inconclusive;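 also: 0% = DMSO only neutral control wells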). The method, boiled down: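 Luminescent ATP detection (PKLight) after a 1 h room-temperature reaction of 0.2 nM LmPYK E451W mutant with 0.5 mM PEP and 0.1 mM ADP at pH 7.2. Activity is normalized to DMSO-only control wells.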
Pyruvate kinase (Leishmania mexicana), sequence (Q27686 2-499 E452W): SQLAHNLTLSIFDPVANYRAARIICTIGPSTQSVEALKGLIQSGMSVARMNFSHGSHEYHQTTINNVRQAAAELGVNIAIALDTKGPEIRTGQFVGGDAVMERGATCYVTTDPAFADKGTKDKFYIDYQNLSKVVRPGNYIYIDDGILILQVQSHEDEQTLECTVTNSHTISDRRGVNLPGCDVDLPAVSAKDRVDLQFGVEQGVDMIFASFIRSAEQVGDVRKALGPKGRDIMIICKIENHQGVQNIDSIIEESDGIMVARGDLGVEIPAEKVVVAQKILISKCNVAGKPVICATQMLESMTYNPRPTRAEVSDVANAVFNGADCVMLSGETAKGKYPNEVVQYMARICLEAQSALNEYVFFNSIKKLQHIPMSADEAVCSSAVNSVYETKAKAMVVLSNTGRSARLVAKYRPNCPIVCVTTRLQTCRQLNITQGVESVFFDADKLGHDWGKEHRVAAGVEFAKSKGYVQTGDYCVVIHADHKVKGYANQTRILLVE

In test [13] the target is Pyruvate kinase PKM (Homo sapiens) (UniProt P14618). Kind of test: qHTS Assay for Activators of Human Muscle Pyruvate Kinase (AID 954; active = well fitted curve in the direction sought with a large enough effect, not every such curve was filed as active;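 also: 0% = uninhibited enzyme and -100% = no enzyme or full thiadiazolimine inhibition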). The method, boiled down: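 Purified human PKM2 (0.1 nM) with 0.5 mM PEP (Km) and 0.1 mM ADP in 50 mM imidazole pH 7.2, KCl, MgCl2, 1 h at room temperature; ATP formed read by coupled luciferase luminescence. Normalized to no-enzyme/110 uM thiadiazolimine inhibition; 0.3 nM enzyme column for activation.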
Pyruvate kinase PKM (Homo sapiens), sequence (P14618 whole entry, looked up): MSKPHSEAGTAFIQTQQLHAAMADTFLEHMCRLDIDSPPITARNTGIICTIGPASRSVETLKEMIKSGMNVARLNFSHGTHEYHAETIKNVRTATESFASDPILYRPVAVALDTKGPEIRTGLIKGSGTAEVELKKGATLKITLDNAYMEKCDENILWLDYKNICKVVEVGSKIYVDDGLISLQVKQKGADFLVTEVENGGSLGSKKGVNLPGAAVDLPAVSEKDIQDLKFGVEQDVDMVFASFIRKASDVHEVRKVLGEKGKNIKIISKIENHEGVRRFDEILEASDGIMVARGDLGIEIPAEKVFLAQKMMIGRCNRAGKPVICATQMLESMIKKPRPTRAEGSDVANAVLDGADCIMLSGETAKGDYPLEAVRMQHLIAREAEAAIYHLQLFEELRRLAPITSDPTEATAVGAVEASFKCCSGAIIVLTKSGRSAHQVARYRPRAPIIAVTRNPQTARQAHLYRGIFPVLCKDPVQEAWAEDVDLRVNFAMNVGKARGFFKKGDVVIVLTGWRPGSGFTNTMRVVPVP

In test [14] the target is Alpha-galactosidase A (Homo sapiens) (UniProt P06280). In words: Counterscreen for Glucocerebrosidase Inhibitors: qHTS Assay for Human alpha-Galactosidase at pH 4.5 (AID 992; active = well fitted curve in the direction sought with a large enough effect; an effect the other way counts as inactive or inconclusive; also: 0% is about no effect). The method, boiled down: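 Human enzyme (2 nM) with 80 uM 4-methylumbelliferyl alpha-D-galactopyranoside in 50 mM citric acid, 0.005% Tween-20, pH 4.5, 20 min at room temperature. Compounds 0.7 nM–77 uM; fluorescence Ex 365/Em 440 after pH 10 stop; AC50 from Hill fits.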
Alpha-galactosidase A (Homo sapiens), sequence (P06280 whole entry, looked up): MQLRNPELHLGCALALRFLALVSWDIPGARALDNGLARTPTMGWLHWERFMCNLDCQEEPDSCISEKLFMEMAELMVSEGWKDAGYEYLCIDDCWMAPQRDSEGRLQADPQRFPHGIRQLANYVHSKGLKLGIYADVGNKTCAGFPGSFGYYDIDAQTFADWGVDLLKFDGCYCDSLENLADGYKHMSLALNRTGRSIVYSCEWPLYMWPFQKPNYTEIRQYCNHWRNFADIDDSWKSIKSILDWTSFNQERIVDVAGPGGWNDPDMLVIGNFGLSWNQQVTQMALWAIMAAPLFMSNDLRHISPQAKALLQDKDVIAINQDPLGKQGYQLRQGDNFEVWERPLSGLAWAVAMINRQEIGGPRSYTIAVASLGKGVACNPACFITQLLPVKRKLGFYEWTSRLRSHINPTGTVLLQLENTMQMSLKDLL
A general note: A counterscreen serves to expose hits that act by an unwanted route or on another target.

The target in test [15] is alpha-glucosidase (Oryza sativa, rice) (UniProt Q653V4). Kind of test: Counterscreen for Glucocerebrosidase Inhibitors: qHTS Assay for Rice alpha-Glucosidase at pH 5.0 (AID 997; active = well fitted curve in the direction sought with a large enough effect; an effect the other way counts as inactive or inconclusive;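 also: 0% = full activity with enzyme and -100% = basal without enzyme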). The method, boiled down: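 Rice alpha-glucosidase (4 nM final) with 400 uM 4-methylumbelliferyl-alpha-D-glucopyranoside in citrate buffer pH 5.0, 20 min at room temperature, stopped at pH 10; fluorescence 365/440 nm, compounds 0.7 nM–77 uM, AC50 from Hill fits.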

The nature of test [16]: NFAT Signaling Pathway (AID 444). The settings on record: Jurkat NFAT-bla M1, carbachol, beta-lactamase ratio, 5 h; at 17.2 µM (top of the series) unless noted. The gist of the method: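 Jurkat cells with NFAT-driven β-lactamase reporter and co-expressed M1 receptor, stimulated with carbachol (final 1 uM, ~EC50), compound titration, 5 h at 37 °C. CCF4 loaded 1 h at RT; 460/530 nm ratio gave %activity and AC50.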

Test [17] deals with Glucocorticoid receptor (Homo sapiens) (UniProt P04150). In words: GR-EFC Redistribution (AID 451; calls by dose curve; also: potency is read from the fitted curve at half-maximal effect). The settings on record: CHO-K1 GR-EFC translocation, beta-gal luminescence, 2 h. The gist of the method:
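CHO-K1 cells expressing nuclear EA and GR-ED fragments of b-gal; compounds titrated up to 46 uM final, 2 h at 37 C. GR nuclear translocation read as complemented b-gal luminescence after 1 h RT detection.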

The target of test [18] is Cytochrome P450 2C9 (Homo sapiens) (UniProt P11712). Kind of test: qHTS Assay for Inhibitors and Substrates of Cytochrome P450 2C9 (AID 883; active = well fitted curve in the direction sought with a large enough effect; an effect the other way counts as inactive or inconclusive; also: potency is read from the fitted curve at half-maximal effect; nearly all actives have a fitted effect of over 60% in size). The gist of the method: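 Signal: luciferase luminescence reporting luciferin produced by CYP2C9. Conditions: 10nM enzyme, Luciferin-H 100uM at KM, 25mM KPO4, 37C, 60 min NADPH-driven reaction. Reference: 57uM sulphaphenazole as 100% inhibition.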

3',5'-cyclic-AMP phosphodiesterase 4B (Homo sapiens), sequence (Q07343 whole entry, looked up): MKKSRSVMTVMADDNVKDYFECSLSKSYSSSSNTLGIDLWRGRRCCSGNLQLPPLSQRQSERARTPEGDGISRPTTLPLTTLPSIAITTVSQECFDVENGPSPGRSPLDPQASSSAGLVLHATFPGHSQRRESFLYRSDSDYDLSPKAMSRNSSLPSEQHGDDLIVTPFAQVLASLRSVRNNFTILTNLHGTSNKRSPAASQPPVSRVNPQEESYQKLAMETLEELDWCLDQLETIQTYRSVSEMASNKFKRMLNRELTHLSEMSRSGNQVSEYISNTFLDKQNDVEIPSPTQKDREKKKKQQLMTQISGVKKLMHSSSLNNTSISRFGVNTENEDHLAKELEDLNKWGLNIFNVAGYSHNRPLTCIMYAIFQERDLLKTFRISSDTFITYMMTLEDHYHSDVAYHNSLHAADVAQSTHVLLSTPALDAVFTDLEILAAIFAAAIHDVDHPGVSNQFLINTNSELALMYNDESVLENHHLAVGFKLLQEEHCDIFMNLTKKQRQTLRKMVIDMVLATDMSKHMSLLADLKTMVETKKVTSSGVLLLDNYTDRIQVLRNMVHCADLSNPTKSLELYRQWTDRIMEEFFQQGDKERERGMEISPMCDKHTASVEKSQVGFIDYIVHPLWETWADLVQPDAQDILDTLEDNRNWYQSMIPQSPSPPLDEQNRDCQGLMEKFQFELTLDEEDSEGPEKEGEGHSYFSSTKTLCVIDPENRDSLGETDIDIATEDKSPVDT
Cytochrome P450 1A2 (Homo sapiens), sequence (P05177 whole entry, looked up): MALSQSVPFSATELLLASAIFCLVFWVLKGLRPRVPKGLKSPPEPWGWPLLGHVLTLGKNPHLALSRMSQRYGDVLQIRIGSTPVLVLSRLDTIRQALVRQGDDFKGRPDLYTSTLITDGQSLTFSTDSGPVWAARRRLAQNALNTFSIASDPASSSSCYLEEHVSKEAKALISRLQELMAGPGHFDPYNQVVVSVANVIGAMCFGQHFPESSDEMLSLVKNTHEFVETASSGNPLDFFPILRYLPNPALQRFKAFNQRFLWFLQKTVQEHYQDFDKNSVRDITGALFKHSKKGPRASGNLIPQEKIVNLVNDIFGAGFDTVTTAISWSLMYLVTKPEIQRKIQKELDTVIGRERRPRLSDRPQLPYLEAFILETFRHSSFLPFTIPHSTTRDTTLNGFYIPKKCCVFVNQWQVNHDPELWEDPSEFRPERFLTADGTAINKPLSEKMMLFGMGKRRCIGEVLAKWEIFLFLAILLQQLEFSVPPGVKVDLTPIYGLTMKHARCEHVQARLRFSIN
Guanine nucleotide-binding protein G(i) subunit alpha-1 (Homo sapiens), sequence (P63096 whole entry, looked up): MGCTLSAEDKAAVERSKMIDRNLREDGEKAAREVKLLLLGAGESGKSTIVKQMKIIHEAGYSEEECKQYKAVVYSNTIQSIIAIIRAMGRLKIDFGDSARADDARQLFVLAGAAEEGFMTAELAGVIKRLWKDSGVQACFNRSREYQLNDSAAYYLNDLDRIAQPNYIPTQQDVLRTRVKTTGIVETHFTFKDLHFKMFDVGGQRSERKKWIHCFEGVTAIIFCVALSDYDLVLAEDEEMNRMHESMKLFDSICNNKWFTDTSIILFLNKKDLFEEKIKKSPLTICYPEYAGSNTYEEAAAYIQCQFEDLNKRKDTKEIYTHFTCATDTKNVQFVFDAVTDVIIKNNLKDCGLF
Cytochrome P450 3A4 (Homo sapiens), sequence (P08684 whole entry, looked up): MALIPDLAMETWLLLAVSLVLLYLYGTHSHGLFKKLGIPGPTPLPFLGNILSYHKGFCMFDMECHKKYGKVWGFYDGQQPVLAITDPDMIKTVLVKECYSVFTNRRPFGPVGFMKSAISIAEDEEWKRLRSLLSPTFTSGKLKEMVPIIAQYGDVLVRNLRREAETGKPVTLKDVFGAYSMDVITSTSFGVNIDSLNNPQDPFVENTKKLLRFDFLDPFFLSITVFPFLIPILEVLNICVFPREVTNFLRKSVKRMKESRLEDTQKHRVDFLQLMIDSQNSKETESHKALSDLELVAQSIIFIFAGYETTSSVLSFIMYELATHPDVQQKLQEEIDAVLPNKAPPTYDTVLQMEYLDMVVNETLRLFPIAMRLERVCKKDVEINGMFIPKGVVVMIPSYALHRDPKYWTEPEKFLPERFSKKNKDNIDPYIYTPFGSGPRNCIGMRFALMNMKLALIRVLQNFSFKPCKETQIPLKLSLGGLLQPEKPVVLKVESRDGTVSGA

On to `COc1ccc2c(c1)CN([C@H](C)[C@@H]1CC[C@@H]3[C@H]4CC[C@H]5C[C@@H](O)CC[C@@]5(C)[C@H]4CC[C@]31C)CO2`, for which the activity change, negative = inhibition in test [1] is 23.1% [at 7.69 µM]; in test [2], -18% [at 2.29 µM]; in test [5], -1.53% [at 11.4 µM]. The activity, negative = inhibition in [3] was -2.48% [at 7.69 µM]. In addition, the Potency in test [4] was more than 46 µM. Further, the Potency entry in [6] is “inactive”. Also, the activation in [7] is 15.9%.
Turning to `C/C=C1\C(=O)C[C@@H]2[C@@H]3CCC4=CC(=O)CC[C@@]4(C)[C@H]3CC[C@@]12C`, the activity change, negative = inhibition in [1] was 13.9% [at 38 µM]. Further, the Potency entry in test [2], in [6], in [9], in test [10], in [11] and in [12] was “inactive” in each case. Further, the activity, negative = inhibition in test [3] is 7.49% [at 38 µM]. Also, the compound was classed as inactive in test [8], in test [13], in test [14] and in test [15].
Consider `Clc1ccccc1-c1nnc2sc(-c3ccco3)nn12`, for which the activity change, negative = inhibition in test [1] was -8.96%; in test [16] it was 6.46%. In [3], the activity, negative = inhibition was 0.557%.
As to `Cc1cc(Cc2cc(Cc3cc(C)cc(C(C)(C)C)c3O)c(C)cc2C)c(O)c(C(C)(C)C)c1`, the activity change, negative = inhibition in test [1] was -2.73% [at 7.69 µM]; in test [2], -17.2% [at 2.29 µM]; in test [5] it was -4.33% [at 11.4 µM]. The activity, negative = inhibition in test [3] was -3.85% [at 7.69 µM]. In addition, the Potency was more than 46 µM in test [4], more than 9.22 µM in [17] and 3.16 µM (active) in [18]. Further, the Potency result in [6] was “inactive”.
With `Clc1ccc(C(c2ccc(Cl)cc2)n2cc[n+](C[C@@H](OCc3ccc(Cl)cc3Cl)c3ccc(Cl)cc3Cl)c2)cc1`, the activity change, negative = inhibition in test [1] was -7.48% [at 38 µM]. Further, the Potency was 31.6 µM (active) in test [2], more than 46 µM in test [4] and more than 46 µM in test [17]. Further, the Potency result in [5], in [6] and in test [12] was “inactive” in each case. Further, the result in test [8], in test [13], in [14] and in test [15] was inactive.
Regarding `O[Si@](CCCN1CCCCC1)(c1ccc(F)cc1)C1CCCCC1`, the activity change, negative = inhibition in test [1] is 11.3% [at 38 µM]. In addition, the Potency result in test [2], in test [5], in test [10] and in [12] was “inactive” throughout. For the same compound, the activity, negative = inhibition in [3] was 1.42% [at 38 µM]. Moreover, the Potency in test [4] is more than 46 µM; in test [17], more than 46 µM; in test [11], 1.41 µM (active). For the same compound, the result in test [8], in test [13], in test [14] and in test [15] was inactive.

The values above are taken from PubChem BioAssay (NCATS).
